# Compounds with a hit are over-represented: about 2.2% of the library has one in this group of screens.
# APP transl inh = APP translation inhibition | 190,000 compounds, 0.82% hits | SH-SY5Y APP 5'UTR-luciferase reporter, luminescence | inhibition, % at 2 µM | AID 1285;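 active means inhibition above a set limit, derived from the sample mean plus 3 SD, cut at about 45% in these data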
# Ba/F3 V617F tox = lowers viability of Ba/F3 cells expressing EpoR and JAK2V617F; inhibition, % at 5.6 µM; ATP luminescence; 220,000 compounds, 1.1% hits;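 active means inhibition above the campaign mean plus 3 SD over all tested compounds, cut at about 24% in these data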;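 further: cytokine-independent growth of Ba/F3 cells driven by EpoR plus mutant JAK2; 0% = DMSO-treated cells and 100% = JAK inhibitor I control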
# KLF5 inh = suppresses KLF5 promoter-driven expression; DLD-1 KLF5 promoter-luciferase reporter, luminescence; inhibition, % at 5 µM; 290,000 compounds, 0.23% hits; AID 1700;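 active means inhibition above a per-plate limit of that plate's mean compound inhibition plus 3 SD, cut at about 60% in these data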;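 further: 0% = DMSO wells and 100% = LY294002 at 200 µM; higher means less KLF5 promoter-driven luciferase light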
# IEC-6 cytotox = counter-screen for KLF5 inhibitors: cytotoxicity in IEC-6 cells; 290,000 compounds, 0.78% hits; IEC-6 cytotoxicity, luminescence viability; inhibition, % at 5 µM; in the data active means inhibition above about 22%;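 further: 0% = plate median of test compound wells and 100% = cytotoxic reference compound wells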
# BaF3 tox = counter-screen for JAK2V617F inhibitors: parental Ba/F3 viability inhibitors; CellTiter-Glo ATP luminescence; inhibition, % at 5.6 µM; 220,000 compounds, 1.1% hits; AID 1486;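 active means inhibition above a per-campaign cutoff, the mean inhibition of all tested compounds plus 3 SD, cut at about 27% in these data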;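 further: 0% = DMSO wells and 100% = JAK Inhibitor I control wells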
# aSyn UTR inh = 5' untranslated region of α-synuclein, MLPCN primary screen; alpha-synuclein 5'UTR reporter, inhibitor activity; inhibition, % (tested at 7.5 µM); 300,000 compounds, 0.82% hits; AID 1813; in the data active means inhibition above about 60%;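 further: H4 neuroglioblastoma cells stably carrying SNCA 5'UTR luciferase fusion; 0% = DMSO wells and 100% = positive control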
# * marks the source's active call; other numbers are inactive results; / = not tested or not shown.
SMILES,APP transl inh,Ba/F3 V617F tox,KLF5 inh,IEC-6 cytotox,BaF3 tox,aSyn UTR inh
CC(C)[C@H](N[C@@H](C)c1ccccc1)c1c(O)ccc2ccccc12,/,/,-22,-6,/,4
COc1ccc(C(=O)Nc2sc3c(c2C#N)CCN(C(C)=O)C3)cc1,-8,4,-14,4,10,-72
COc1ccc2ccccc2c1/C=N/NC(=S)Nc1cc(S(=O)(=O)N2CCOCC2)ccc1N1CCOCC1,3,-1,-22,3,3,13
COC(=O)N=Nc1c(O)[nH]c2ccc(Br)cc12,/,0,-39,-4,-10,-26
O=C(CSc1nnc(-c2ccco2)c(-c2ccco2)n1)Nc1ccccc1,50*,-3,-6,-14,-1,19
COc1ccc(-n2cc(-c3ccccc3)nc2SC)cc1,-76,0,-47,-5,7,-121
CCCCCc1nnc(NC(=O)CN2C(=O)C3CCCCC3C2=O)s1 (configuration not stated),/,/,-13,-9,/,-2
O=C1/C(=C/c2cccnc2)CCC/C1=C\c1cccnc1,95*,-3,-3,3,-6,/
O=C(N1CCOCC1)N1CCN(C(=O)N(c2ccccc2)c2ccccc2)CC1,57*,-2,-14,-2,1,24
COc1cc(-c2nnc(SCC(=O)N(Cc3ccccc3)C(C)(C)C)o2)cc(OC)c1OC,-2,2,-9,6,96*,0
CC(C)c1ccc(CN2CCN(C(=O)CCl)CC2)cc1,-2,46*,-5,6,0,/
COC(=O)c1[nH]c2cccc(OC)c2c1NC(=O)C(C)N1CCC(C)CC1 (configuration not stated),66*,-1,-6,3,3,13
COc1cccc(NC(=O)CCS(=O)(=O)c2ccc(Br)cc2)c1,/,/,-8,0,/,3
CCCCCCCCCCCCCCCC[n+]1ccc(/C=N/O)cc1,22,98*,15,-1,64*,/
CCCOc1nc2ccccc2cc1/C=C/C(=O)O,-7,3,-19,-1,2,-8
Cc1ccc(Nc2n[nH]c(C)c2[N+](=O)[O-])cc1,-54,0,-146,-4,6,-221
Cc1ccc2[nH]c3c(c2c1)CCN(C)C3,/,/,-7,0,/,-2
CN(C)c1ccc(-c2n(C)c3ccccc3[n+]2C)cc1,/,91*,-38,10,71*,8
O=S(=O)(c1ccc(Cl)c(NC(=S)Nc2cccc(O)c2)c1)N1CCOCC1,6,0,-33,-2,3,-5
CCn1c2ccccc2c2cc(NC(=O)CSc3nnc(-c4cccc(F)c4)o3)ccc21,47*,-2,-22,10,-1,-68
CC(=O)Nc1ccc(NC(=O)c2sc3nc4n(c(=O)c3c2C)CCCCC4)cc1,9,0,-2,1,6,76*
CC(NC(=O)COC(=O)c1ccc2c(c1)S(=O)(=O)N=C1CCCCCN12)C12CC3CC(CC(C3)C1)C2 (configuration not stated),28,-2,-32,-3,3,68*
OC(c1cc(-c2ccc(C(F)(F)F)cc2)nc(C(F)(F)F)c1)C1CCCCN1 (configuration not stated),/,96*,-2,40*,53*,103*
COc1ccc(C2c3ccc4ccccc4c3Oc3ncn(CCCN(C)C)c(=N)c32)cc1 (configuration not stated),/,/,-14,5,/,90*
CCOC(=O)N1CCN(c2c(NCc3ccc(F)cc3)c(=O)c2=O)CC1,/,16,41,8,31*,-16
SMILES,APP transl inh,Ba/F3 V617F tox,KLF5 inh,IEC-6 cytotox,BaF3 tox,aSyn UTR inh
Cn1nccc1C(=O)N1CCC(Cc2ccccc2)CC1,/,/,-3,-8,/,11
COc1cccc(C2CC(=O)Nc3cc4c(cc32)OCCO4)c1OC(C)C (configuration not stated),-8,-1,6,6,1,/
CC1(C)CC(N=c2cc(-c3ccccc3)oc3ccc(Cl)cc23)CC(C)(C)N1,-23,3,-45,-1,2,99*
Cc1cc(N2CCN(Cc3cn(C)nc3-c3cccc(Cl)c3)CC2)cc(C)n1,60*,2,-21,11,2,72*
Cc1ccc(-c2nn3cnnc3c3ccccc23)cc1,7,1,-10,3,82*,15
Cc1cccc(NC(=S)N=Nc2c(O)n(C)c3ccc(S(=O)(=O)N4CCOCC4)cc23)c1,66*,-7,-6,-3,0,83*

# Assay outcomes as filed in PubChem.
